According to ChEMBL document CHEMBL4513141, “CO-ADD screening of NIH (USA) - Clinical Collection” (2021):
Entries with a potency or affinity are not part of this list.

Tests used:
[1] = test system: Klebsiella pneumoniae; conditions: Concentration 20 uM; ASSAY_TEST Inhibition of Bacterial Growth; detection method Absorption (OD600); MEDIA CAMHB; plate type 384well; NBS; CORNING #3640; time 18 hr
[2] = test system: Candida albicans; conditions: 20 µM
[3] = test system: Cryptococcus neoformans; conditions: Concentration 20 uM; ASSAY_TEST Inhibition of Fungal Growth; detection method Resazurin; Absorption (OD600-OD570); plate type 384well; NBS; CORNING #3640

Structure (SMILES)	Inhibition [1] [%]	Inhibition [2] [%]	Inhibition [3] [%]
Cn1nnc2c(C(N)=O)ncn2c1=O [TEMOZOLOMIDE]	7.88	1.91	-1.17
OCCN1C[C@H](O)[C@@H](O)[C@H](O)[C@H]1CO [MIGLITOL]	11.67	2.16	1.09
CC(C)Cc1ccc(C(C)C(=O)O)cc1 (stereo unspecified) [IBUPROFEN]	-1.68	13.3	-3.38
C[C@@H](O)[C@H]1C(=O)N2C(C(=O)O)=C(S[C@@H]3CN[C@H](C(=O)N(C)C)C3)[C@H](C)[C@H]12 [MEROPENEM]	0.03	3.42	2.76
Cc1cccc(C)c1NC(=O)C1CCCCN1C.Cl (stereo unspecified) [MEPIVACAINE HYDROCHLORIDE]	9.49	-0.43	-0.84
C[C@H]1C[C@@H]2[C@H]([C@@H](O)C[C@@]3(C)[C@H]2CC[C@]3(O)C(=O)CO)[C@@]2(C)C=CC(=O)C=C12 [METHYLPREDNISOLONE]	20.28	2.95	-7.56
CCCN(CCC)S(=O)(=O)c1ccc(C(=O)O)cc1 [PROBENECID]	16.52	–	-7.72
CC[C@]1(O)C[C@@H]2CN(CCc3c([nH]c4ccccc34)[C@@](C(=O)OC)(c3cc4c(cc3OC)N(C)[C@H]3[C@@](O)(C(N)=O)[C@H](O)[C@]5(CC)C=CCN6CC[C@]43[C@@H]65)C2)C1.O=S(=O)(O)O [VINDESINE SULFATE]	6.96	3.45	0.45
COc1ccc(OC)c(C(O)CNC(=O)CN)c1.Cl (stereo unspecified) [MIDODRINE HYDROCHLORIDE]	8.37	2.18	-10.49
